This note sets out measurements from PubChem BioAssay (NCI).

The panel holds about 83,000 compounds, 20% with a hit somewhere; the sample as a whole holds those more often.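 Assay: single dose, 48 h. Readout: percent growth (0 = no net growth; negative = cell death). Active: <10.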 Values without a mark were called inactive. The source made the active and inactive calls.

The assay relates to MOLT-4 leukemia. The assay can be described thus: NCI-60 one-dose screen, 48 h (100 = growth as untreated, 0 = no growth, -100 = all killed). As to conditions: 10 µM unless noted.
Consider `O=C(O)CSCC(=O)Nc1cc(C(F)(F)F)ccc1Cl`, for which the growth was 109%.
The same measure for `N=C(N)c1nn(C2OC(CO)C(O)C2O)c2nc[nH]c(=O)c12` (configuration not stated): -11.9% (active); for `CC(C)C(=O)OCCOc1ccc(C(C)(C)C)cc1`: 114%.
In the case of `OCCNc1ccccc1` it was 101%.
For the compound `C/C(=N\Nc1ccc([N+](=O)[O-])cc1[N+](=O)[O-])c1ccc(Br)cc1`, the growth was 104%.
On to `O=C(Oc1ccccc1Cl)c1ccc(Cl)cc1Cl`, for which the growth is 110%.
For the compound `C=C(C)COc1ccc(C(C)(C)C)cc1`, the growth is 111%.
As to `CCC(C)c1c(N)n(S(=O)(=O)c2ccc(C)cc2)oc1=O` (configuration not stated), the growth was 109%.
As for `Nc1ccn(C2CC(N)C(CO)O2)c(=O)n1` (configuration not stated), the growth is 31%.
In the case of `CN(CCCN(C)CCC1CCCCC1)CCC1CCCCC1`, the growth was 20.5%.
With `Cc1c(Cl)cccc1N=C=S`, the growth was 109%.
Take `CCCC1OC(c2ccco2)OCC1CC` (configuration not stated): the growth is 89.3%.
On to `CN1CCCN(C(c2ccccc2)c2ccc(Br)cc2)CC1` (configuration not stated), for which the growth is 55.5%.
As to `OCCOc1ccc(-c2cc(-c3ccccn3)nc(-c3ccccn3)c2)cc1`, the growth is -6.16% (active).
Regarding `O=C(Nc1cccc(Cl)c1)c1ccc(Cl)cc1Cl`, the growth was 87.9%.
The same measure for `CC(=O)Oc1c(Cl)cccc1-c1ccccc1`: 107%; for `C/C=C/C1OCC(CC)C(CCC)O1` (configuration not stated): 94%; for `COc1cccc(C(=O)O)c1OC`: 110%.
As to `CC(C)C1CCC(C)C(O)C1` (configuration not stated), the growth was 113%.
In the case of `COc1cc(CC#N)c([N+](=O)[O-])cc1OC` it was 94.6%; in that of `CCCNS(=O)(=O)c1ccc(Cl)cc1`, 113%; in that of `CCOC(=O)/C(C)=C\c1ccc(OC)c(OC)c1`, 94.5%.
On to `O=C(NCc1ccccc1)c1cccc([N+](=O)[O-])c1`, for which the growth is 102%.
For `OCCc1ccc(Cl)cc1`, the growth is 109%.
Regarding `C/C(=N\O)c1ccccn1`, the growth was 116%.
The same measure for `CC1(C)OC(=O)CC1=O`: 85.1%; for `O=C1C=Cc2ccccc2/C1=C/c1[nH]c(=O)[nH]c1O`: 43%; for `Nc1ncnc2c1ncn2C1OC(CO)C2OC21` (configuration not stated): 111%.
As for `C=CCS(C)(=O)=O`, the growth was 109%.
In the case of `Cc1ccc(C2CCCCC2)cc1Br` it was 110%.
The same measure for `Cc1ccc2[nH]c3ccccc3c2c1`: 94.4%; for `Cc1ccc(/C=N/NC(N)=S)s1`: 99.4%; for `O=S(=O)(O)c1cccnc1`: 79.6%.
As to `O=C(O)c1ccccc1Cc1ccc2c(c1)CCCC2`, the growth is 97.9%.
`Nc1cc(F)ccc1[N+](=O)[O-]`: the growth is 109%.
Regarding `CCOc1ccc(C(=O)O)cc1`, the growth is 116%.
With `CCCCOC(=O)c1ccccc1O`, the growth was 117%.
